Source: PubChem
Only some compounds are listed: those with a hit (about 2.6% of all), similar ones and a draw of the others.
PRMT1 FP inh – inhibitors of human PRMT1; recombinant PRMT1, activity-based probe fluorescence polarization; inhibition, % at 2.79 µM; 370,000 compounds, 1.3% hits;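 active means inhibition above about 21% made by adding two undisclosed values, limit read from the data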
Target sequence (Q99873 whole entry, looked up): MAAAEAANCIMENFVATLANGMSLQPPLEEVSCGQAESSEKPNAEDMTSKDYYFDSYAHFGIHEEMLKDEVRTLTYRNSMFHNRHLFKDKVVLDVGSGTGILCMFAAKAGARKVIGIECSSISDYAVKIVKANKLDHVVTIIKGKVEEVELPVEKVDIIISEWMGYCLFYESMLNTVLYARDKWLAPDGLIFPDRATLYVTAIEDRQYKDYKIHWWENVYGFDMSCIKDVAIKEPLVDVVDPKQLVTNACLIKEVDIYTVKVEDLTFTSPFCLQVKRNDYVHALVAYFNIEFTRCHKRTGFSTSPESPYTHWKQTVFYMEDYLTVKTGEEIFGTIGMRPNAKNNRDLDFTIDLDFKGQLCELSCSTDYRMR
ABHD5-PLIN5 inh – inhibitors of human ABHD5-perilipin-5 interaction; Split G. princeps luciferase complementation, luminescence, 4 h; AID 602281; 360,000 compounds, 0.78% hits; Q00G26+Q8WTS1; inhibition, % at 4 µM;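 active means inhibition above the mean inhibition across every tested compound plus 3 SD, cut at about 22% in these data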
TLR9-MyD88 block – inhibitors of human TLR9-MyD88 binding | AID 504734 | inhibition, % at 4.98 µM | 340,000 compounds, 0.21% hits | CHO BLA complementation TLR9-MyD88, CCF4 FRET ratio;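 active means inhibition above the mean over all tested compounds plus 3 SD, cut at about 21% in these data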
NOD2 RIPK2 PPI – NOD2-RIPK2 protein interaction inhibition; O43353; CHO BLA complementation NOD2-RIPK2, CCF4 ratio; inhibition, % at 4.98 µM; 360,000 compounds, 0.38% hits; in the data active means inhibition above about 21%
TLR4 MyD88 comp – blocks binding of human TLR4 to MyD88; O00206+Q99836; HeLa CL3-4 TLR4/MyD88 BLA complementation, FRET ratio; inhibition, % at 8.4 µM; 200,000 compounds, 0.18% hits; AID 861; in the data active means inhibition above about 25%
Exocytosis inh – blocks lytic granule exocytosis; TALL-104 LAMP-1 surface exposure, flow cytometry; cells stimulated with thapsigargin and PMA; inhibition, % at 10 µM; 360,000 compounds, 0.66% hits; AID 651702;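 active means inhibition above about 55%, limit read from the data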
NOD2 RIPK2 conf – NOD2-RIPK2 interaction inhibition confirmed. AID 624370. CHO cells, NOD2-RIPK2 BLA complementation, CCF4 FRET. inhibition, % at 4.98 µM. 1,200 compounds, 70% hits. shares compounds with NOD2 RIPK2 PPI;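 active means mean inhibition across replicates above a set limit taken from the earlier primary screen, cut at about 21% in these data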
BLA counter – hits BLA reporter in NOD2-RIPK2 inhibitor counterscreen | shares compounds with NOD2 RIPK2 PPI | CHO BLA reporter, CCF4 FRET ratio | inhibition, % at 4.98 µM | 1,200 compounds, 57% hits | AID 624371;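 active means mean inhibition above the low-control mean inhibition plus three low-control SD, cut at about 11% in these data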
Granule exo CP1 – lytic granule exocytosis inhibition | 1,500 compounds, 11% hits | shares compounds with Exocytosis inh | inhibition, % at 10 µM | TALL-104 cells, LAMP-1 externalization, flow cytometry; stimulated with PMA plus thapsigargin | AID 651954; in the data active means inhibition above about 60%
PRMT1 confirm – confirmation of human PRMT1 inhibitors; inhibition, % at 2.79 µM; 3,300 compounds, 42% hits; recombinant His-PRMT1, activity-based probe fluorescence polarization; shares compounds with PRMT1 FP inh;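 active means mean inhibition across replicates above the hit cutoff derived for the earlier primary screen, cut at about 22% in these data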
Numbers stand for hits; – = inactive; · = no result shown.

SMILES | PRMT1 FP inh | ABHD5-PLIN5 inh | TLR9-MyD88 block | NOD2 RIPK2 PPI | TLR4 MyD88 comp | Exocytosis inh | NOD2 RIPK2 conf | BLA counter | others
O=C(NCc1ccco1)C(=O)c1c[nH]c2ccccc12 | – | – | – | 32 | – | – | – | –
Cc1ccc2nc(N3CCN(C=O)CC3)nc(-c3ccccc3)c2c1 | – | – | – | 26 | – | – | 29 | 38
CC(C)CNC(=O)OCc1cn(Cc2ccc(F)c(F)c2)nn1 | – | · | · | · | · | · | · | ·
COc1c2ccoc2c(OC[C@@H](O)C(C)(C)OC)c2oc(=O)ccc12 | – | – | – | – | – | – | · | ·
Cc1cccc(-c2cccc3c4c([nH]c23)[C@@H]2C[C@H](N(C)C(=O)Nc3ccccc3C)[C@H]([C@H](C)O)CN2CC4)c1 | – | · | · | · | · | · | · | ·
CC(=O)Nc1ccc(Sc2ccc([N+](=O)[O-])o2)cc1 | 34 | – | – | 29 | · | – | 47 | 16 | PRMT1 confirm=36
CN(C)c1ccc(C=Cc2nccc3ccccc23)cc1 | 139 | – | · | 75 | · | – | 37 | 46 | PRMT1 confirm=61
COc1ccccc1OCCn1cc(/C=C(\C#N)C(=O)NCc2cccs2)c2ccccc21 | – | – | – | 29 | – | – | – | –
O=C(Nc1ccc(N2CCN(c3ccc(C(F)(F)F)cn3)CC2)nc1)c1cccs1 | – | – | – | – | · | – | · | ·
CCCCC[C@H](O)/C=C/[C@@H]1[C@@H](C/C=C\CCCC(=O)OC)[C@@H](O)C[C@H]1O | · | – | – | – | – | – | · | ·
Cn1c(COc2ccccc2)nnc1SCC(=O)Nc1ccc(S(=O)(=O)Nc2nccs2)cc1 | – | · | · | · | · | · | · | ·
N#CC(C#N)=C1C=CC=CN1/C(=C\c1ccco1)C(=O)c1ccc(Cl)cc1 | – | 87 | – | 94 | – | 90 | 91 | 17
CCOC(=O)c1c(N2C(=O)C3C4C=CC(O4)C3C2=O)sc2c1CCCC2 (stereo not given) | 82 | – | – | 22 | – | – | – | – | PRMT1 confirm=56
COC(=O)[C@]12CCCCC=C1N(Cc1ccc(OC)cc1)C(=O)[C@@H]2CC(=O)N1CCOCC1 | – | · | · | · | · | · | · | ·
COc1ccc(N2C(=O)CC(Sc3nnnn3-c3ccc(F)cc3)C2=O)cc1 (stereo not given) | 51 | 52 | – | 41 | – | – | 44 | 12 | PRMT1 confirm=64
CC(=O)Nc1cccc(C(=O)/C=C/c2ccc(/C=C/C(=O)c3cccc(NC(C)=O)c3)cc2)c1 | – | · | · | · | – | · | · | ·
COc1ccccc1-c1ccc(/C=C2\C=CC(=O)O2)o1 | 44 | – | · | 48 | · | – | 45 | 49 | PRMT1 confirm=–
COC(=O)c1cc2c(c3c4ccccc4n(S(=O)(=O)c4ccc(OC)cc4)c13)C(=O)N(C)C2 | – | · | · | · | · | · | · | ·
CCCCCNC(=O)C(c1cc2ccccc2o1)n1c(=O)c(-c2cc3ccccc3[nH]2)nc2ccccc21 (stereo not given) | – | – | · | 48 | · | – | 43 | 66
O=c1ccsn1Cc1ccccc1 | 37 | 82 | – | 27 | – | 95 | – | – | PRMT1 confirm=44
CCc1ccc2nc(N(CCCN(C)C)C(=O)c3ccc(S(=O)(=O)N4CCc5ccccc5C4)cc3)sc2c1 | – | – | – | 22 | · | 77 | 23 | – | Granule exo CP1=87
CN(C)Cc1c(C(=O)N/N=C/c2cccc(OCc3c(F)cccc3Cl)c2)nnn1-c1nonc1N | – | – | – | – | · | – | · | ·
O=C(Nc1ccc(F)cc1)OCc1cn(Cc2cccc(C(F)(F)F)c2)nn1 | – | · | · | · | · | · | · | ·
CCOC(=O)[C@@]12CCCC3=C1N(CCC3)C(=O)[C@H]2CC(=O)N1CCN(C(=O)c2ccco2)CC1 | – | · | · | · | · | · | · | ·
C[C@@H](c1ccccc1)N1C[C@H](COCc2ccccc2)Oc2cc(N3CC[C@@H](N(C)C)C3)ccc2S1(=O)=O | – | – | · | – | · | – | · | ·
SMILES | PRMT1 FP inh | ABHD5-PLIN5 inh | TLR9-MyD88 block | NOD2 RIPK2 PPI | TLR4 MyD88 comp | Exocytosis inh | NOD2 RIPK2 conf | BLA counter | others
CCOc1ccc(N(CC(=O)Nc2ccccc2OC)S(=O)(=O)c2ccccc2)cc1 | – | – | – | – | · | 65 | · | · | Granule exo CP1=–
O=c1c2ccccc2sn1-c1ccccc1 | 95 | 111 | 54 | 77 | – | 99 | 50 | – | Granule exo CP1=105
O=C1NC(c2ccc(Br)cc2)c2c(-c3ccccc3)n[nH]c21 (stereo not given) | – | · | · | · | · | · | · | ·
CN(CC(=O)Nc1ccccc1Cl)C(=O)COC(=O)c1ccc([N+](=O)[O-])cc1Cl | – | – | – | – | · | – | · | ·
CC(=O)OCc1nc2ccccc2s1 | – | – | – | – | – | – | · | ·
CCCCCCSc1ccc(-c2nc3cnccn3c2NC2CCCCC2)cc1 | – | – | · | – | · | – | · | ·
CC(C)n1nccc1N(Cc1ccc(Cl)cc1)S(=O)(=O)c1ccccc1 | – | – | – | – | · | 97 | · | · | Granule exo CP1=–
COC(=O)c1cccc(Cn2c(Cl)c(/C=N/Nc3ccccc3C)sc2=O)c1 | 79 | – | – | 38 | – | – | – | – | PRMT1 confirm=–
COCC(=O)Nc1nc2n(n1)C(c1ccccc1)CC(c1ccc(OC)cc1)N2 (stereo not given) | – | – | – | 28 | – | – | 26 | 26
NC(CCc1ccccc1)c1csc(NC(=O)Nc2cccc(Cl)c2)n1 (stereo not given) | – | – | · | – | · | 57 | · | · | Granule exo CP1=–
Clc1ccc(C2=NN(c3ccccc3)C(c3ccco3)C2)cc1 (stereo not given) | – | – | – | – | · | – | · | ·
CC(CC(=O)Nc1ccccc1)NCCCN1CCCC1=O (stereo not given) | – | – | – | – | · | – | · | ·
CCN(CC(=O)NCc1ccc(Cl)cc1)C(=O)CCOc1ccccc1C | – | – | – | – | · | 80 | · | · | Granule exo CP1=–
CCCCCNC(=O)C(C1CC1)n1c(=O)c(-c2cc3ccccc3[nH]2)nc2ccccc21 (stereo not given) | – | – | · | 45 | · | – | 37 | 64
COc1cccc(C=NNC(=S)NC2CC3CCC2C3)c1O (stereo not given) | – | · | · | · | · | · | · | ·
CCN(CC)c1cc(C)c2cc(NC(=O)c3cccs3)ccc2n1 | – | – | – | – | – | 67 | · | · | Granule exo CP1=–
O=C(CCS(=O)(=O)c1ccccc1)N1CCCc2ccccc21 | – | – | – | – | · | 74 | · | · | Granule exo CP1=–
COc1ccc(Nc2ccnc3ccccc23)cc1 | – | – | – | – | – | – | · | ·
CCOc1ccccc1CNC(=O)C1CCN(c2nnc(C)c3c(C)n(-c4ccc(C)cc4)nc23)CC1 | – | – | – | 37 | · | 58 | 35 | 12 | Granule exo CP1=89
CCOC(=O)c1c(SCCN2CCCC2)n(-c2ccccc2)c(=S)n(-c2ccccc2)c1=O | 52 | 22 | – | 89 | · | 73 | 86 | – | PRMT1 confirm=40
O=C1NC(C(=O)O)=CC(c2ccc([N+](=O)[O-])cc2)N1 (stereo not given) | – | – | – | – | · | – | · | ·
O=c1ccc2cc(O)c(O)cc2o1 | 32 | – | – | 23 | – | – | 23 | 37 | PRMT1 confirm=–
